14 compounds from PubChem BioAssay (NCI) can be followed below.

The structures appear in SMILES notation. Compounds without any hit were thinned out: in the full panel of roughly 83,000, 20% have a hit.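 Treatment: one concentration, 48 hours, 96-well format. Scoring: percent growth, with anything below 10 considered active.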 A number with no mark means an inactive call. Activity calls are given as the source filed them.

Test systems include SR leukemia; RPMI-8226 leukemia; OVCAR-8 ovarian; OVCAR-5 ovarian; OVCAR-4 ovarian; SK-OV-3 ovarian; IGROV1 ovarian; OVCAR-3 ovarian; HS 578T breast; NCI/ADR-RES ovarian.
Common to all, as to assay: NCI-60 one-dose screen, 48 h (100 = growth as untreated, 0 = no growth, -100 = all killed)
Conditions in all cases: 10 µM unless noted

Consider `COc1ccc(CCNC2=CC(=O)CCC2)cc1OC`, for which the growth with SR leukemia was 85.9%; with RPMI-8226 leukemia it was 107%; with OVCAR-8 ovarian, 106%; in the experiment on OVCAR-5 ovarian, 105%; in the experiment with OVCAR-4 ovarian it was 115%; in the experiment on SK-OV-3 ovarian, 105%. For the same compound, the growth in the experiment on IGROV1 ovarian was 113%; in the experiment with OVCAR-3 ovarian, 105%; in the experiment on HS 578T breast it was 94.6%; in the experiment with NCI/ADR-RES ovarian, 102%.

For `CCN(CC)c1ccc(/C=C2\Oc3ccc(O)c(I)c3C2=O)cc1`, the growth with SR leukemia is 2.38% (active); in the experiment on RPMI-8226 leukemia, 32.3%; in the experiment on OVCAR-8 ovarian, 61.7%; with OVCAR-5 ovarian, 95.1%; in the experiment on OVCAR-4 ovarian, 81.5%; in the experiment on SK-OV-3 ovarian it was 79.5%. The growth is 40.4% in the experiment with IGROV1 ovarian, 19.1% in the experiment on OVCAR-3 ovarian, 75.4% in the experiment on HS 578T breast and 37.9% in the experiment with NCI/ADR-RES ovarian.

For the compound `Cc1ccc(S(=O)(=O)/C(=C\c2ccc(Cl)cc2)C(=O)c2ccccc2)cc1`, the growth is 105% in the experiment with SR leukemia; 103% with RPMI-8226 leukemia; 107% in the experiment on OVCAR-8 ovarian; 114% with OVCAR-5 ovarian; 107% in the experiment on OVCAR-4 ovarian; 96.9% in the experiment with SK-OV-3 ovarian. Moreover, the growth in the experiment with IGROV1 ovarian was 109%; in the experiment on OVCAR-3 ovarian, 119%; in the experiment on HS 578T breast, 119%; in the experiment on NCI/ADR-RES ovarian it was 104%.

As to `CC1(C)C(=O)/C(=C\c2ccc(C(F)(F)F)cc2)C[C@]2(C)[C@H]3CC[C@@H]4[C@H]5[C@H](C(=O)/C=C/c6ccc(C(F)(F)F)cc6)CC[C@]5(CO)CC[C@@]4(C)[C@]3(C)CC[C@@H]12`, the growth is 82.2% in the experiment with SR leukemia; 88.6% in the experiment on RPMI-8226 leukemia; 79.6% in the experiment on OVCAR-8 ovarian; 107% in the experiment on OVCAR-5 ovarian; 96.6% with OVCAR-4 ovarian; 110% with SK-OV-3 ovarian. The growth was 92.4% in the experiment on IGROV1 ovarian, 97% with OVCAR-3 ovarian, 95.8% in the experiment with HS 578T breast and 99.1% in the experiment on NCI/ADR-RES ovarian.

As to `CCCN=C1NC(=O)/C(=C/c2nc(-c3ccc(OC)cc3)n3ccccc23)S1`, the growth was 62.5% in the experiment with SR leukemia; 74% in the experiment with RPMI-8226 leukemia; 86.7% in the experiment with OVCAR-8 ovarian; 104% with OVCAR-5 ovarian; 87.5% in the experiment with OVCAR-4 ovarian; 98.1% with SK-OV-3 ovarian. In addition, the growth in the experiment on IGROV1 ovarian is 94%; in the experiment on OVCAR-3 ovarian, 61.9%; in the experiment with HS 578T breast, -8.63% (active); in the experiment on NCI/ADR-RES ovarian it was 83.6%.

As for `CN1C(=O)N(C)C2C1NN=c1s/c(=C\c3cccnc3)c(=O)n12` (stereo not given), the growth in the experiment on SR leukemia was 27.3%; with RPMI-8226 leukemia, 95.4%; in the experiment on OVCAR-8 ovarian it was 93.2%; in the experiment with OVCAR-5 ovarian, 93%; with OVCAR-4 ovarian it was 93.6%; with SK-OV-3 ovarian, 85%. The growth in the experiment with IGROV1 ovarian is 80.8%; in the experiment with OVCAR-3 ovarian, 65.6%; in the experiment with HS 578T breast, 84.8%; in the experiment with NCI/ADR-RES ovarian, 78.5%.

Take `N[C@@H]1CCN(C(=O)c2cc3cc(Cl)c(F)c(F)c3[nH]2)C1`: the growth was 88.3% in the experiment on SR leukemia; 96% in the experiment with RPMI-8226 leukemia; 96.3% in the experiment with OVCAR-8 ovarian; 90.3% in the experiment on OVCAR-5 ovarian; 96.5% with OVCAR-4 ovarian; 89.3% in the experiment on SK-OV-3 ovarian. The growth with IGROV1 ovarian is 80.7%; in the experiment on OVCAR-3 ovarian, 97.6%; with HS 578T breast, 87.5%; in the experiment with NCI/ADR-RES ovarian, 103%.

Take `CC(C)(C)Nc1c(-c2cccs2)nc2ncccn12`: the growth is 92.4% in the experiment with SR leukemia; 94.2% in the experiment with RPMI-8226 leukemia; 104% with OVCAR-8 ovarian; 108% in the experiment on OVCAR-5 ovarian; 103% in the experiment with OVCAR-4 ovarian; 99.9% with SK-OV-3 ovarian. Also, the growth in the experiment with IGROV1 ovarian is 102%; in the experiment on OVCAR-3 ovarian, 102%; in the experiment with HS 578T breast it was 97.8%; in the experiment on NCI/ADR-RES ovarian, 104%.

In the case of `Cc1ccc2[nH]c(=O)c3c(c2c1)Oc1ncn2nc(-c4ccco4)nc2c1C3c1ccc(Cl)cc1` (stereo not given), the growth with SR leukemia is 106%; in the experiment on RPMI-8226 leukemia, 101%; with OVCAR-8 ovarian, 93.4%; with OVCAR-5 ovarian, 98.2%; in the experiment on OVCAR-4 ovarian, 87.9%; with SK-OV-3 ovarian it was -90.5% (active). Moreover, the growth in the experiment with IGROV1 ovarian is 98%; in the experiment on OVCAR-3 ovarian it was 111%; with HS 578T breast, 93%; in the experiment on NCI/ADR-RES ovarian, 94.9%.

On to `O=C1CS/C(=N\Nc2cc(=O)[nH]c3ccccc23)N1c1ccccc1`, for which the growth with SR leukemia is 77.9%; in the experiment on RPMI-8226 leukemia, 88.4%; in the experiment on OVCAR-8 ovarian, 94%; in the experiment with OVCAR-5 ovarian, 95.6%; in the experiment on OVCAR-4 ovarian, 97%; in the experiment on SK-OV-3 ovarian, 107%. The growth in the experiment on IGROV1 ovarian was 89.1%; in the experiment on OVCAR-3 ovarian it was 99.8%; with HS 578T breast it was 97.1%; with NCI/ADR-RES ovarian, 91.3%.

Regarding `C=CCn1cc(-c2nc3ccccc3s2)c2cc(-c3ccc4c5c(cccc35)C(=O)N(CCN3CCNCC3)C4=O)ccc21`, the growth was 4.31% (active) with SR leukemia; 46.7% in the experiment with RPMI-8226 leukemia; 13.7% in the experiment on OVCAR-8 ovarian; 90.3% with OVCAR-5 ovarian; 88.5% in the experiment on OVCAR-4 ovarian; 101% in the experiment on SK-OV-3 ovarian. Besides, the growth with IGROV1 ovarian is 68.1%; in the experiment with OVCAR-3 ovarian, 105%; in the experiment on HS 578T breast, 91.8%; in the experiment on NCI/ADR-RES ovarian, 83.1%.

As to `COc1ccc(N=Cc2c(O)ccc3c2oc2cc(Cl)c(O)c(Cl)c23)cc1`, the growth in the experiment with SR leukemia was 83%; in the experiment on RPMI-8226 leukemia, 78.3%; in the experiment on OVCAR-8 ovarian, 93.8%; in the experiment on OVCAR-5 ovarian it was 102%; with OVCAR-4 ovarian, 98.3%; in the experiment with SK-OV-3 ovarian, 104%. Besides, the growth in the experiment on IGROV1 ovarian is 62.2%; with OVCAR-3 ovarian it was 117%; with HS 578T breast, 93.5%; in the experiment with NCI/ADR-RES ovarian, 84.5%.

As for `c1ccc(-c2nnc(-c3ccccn3)s2)nc1`, the growth is 96.7% in the experiment on SR leukemia; 54.8% with RPMI-8226 leukemia; 94% in the experiment with OVCAR-8 ovarian; 92.2% with OVCAR-5 ovarian; 91.5% with OVCAR-4 ovarian; 95.2% in the experiment with SK-OV-3 ovarian. For the same compound, the growth with IGROV1 ovarian was 80.7%; with OVCAR-3 ovarian, 95.5%; in the experiment on HS 578T breast, 142%; in the experiment on NCI/ADR-RES ovarian, 83%.

For the compound `COC(=O)c1cc(=O)nc(N/N=C/c2ccco2)s1`, the growth with SR leukemia was 87%; in the experiment on RPMI-8226 leukemia, 96%; in the experiment with OVCAR-8 ovarian it was 107%; in the experiment on OVCAR-5 ovarian, 108%; in the experiment with OVCAR-4 ovarian it was 96.7%; in the experiment with SK-OV-3 ovarian, 117%. Further, the growth in the experiment with IGROV1 ovarian is 93.4%; in the experiment on OVCAR-3 ovarian, 106%; in the experiment on HS 578T breast it was 106%; with NCI/ADR-RES ovarian, 104%.
